Measurements reported in PubChem BioAssay AID651957 (The Scripps Research Institute Molecular Screening Center, 2012).
In all, about 370,000 compounds went through this assay and about 620 (0.17%) were called active.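 Rule for the calls: active = inhibition above the mean inhibition of all tested compounds plus 3 SD, set per campaign (cut at about 52% in these data); inactive = the rest.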 For the sample, actives were picked, then their nearest neighbours and some compounds at random.

biological target: Nuclear receptor coactivator 2 (Homo sapiens) (UniProt Q15596); assay: inhibition of GAL4-SRC2 driven luciferase reporter, primary screen, SRC2 inhibitor project, cell-based, luminescence (AID 651957); details: HEK293 GAL4-SRC2 luciferase reporter, at 9 µM, active compounds read high;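 note: 0% = DMSO treated cells and 100% = cells given Gossypol at 36 µM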
Sequence (Q15596 whole entry, looked up, the tested form may be a part): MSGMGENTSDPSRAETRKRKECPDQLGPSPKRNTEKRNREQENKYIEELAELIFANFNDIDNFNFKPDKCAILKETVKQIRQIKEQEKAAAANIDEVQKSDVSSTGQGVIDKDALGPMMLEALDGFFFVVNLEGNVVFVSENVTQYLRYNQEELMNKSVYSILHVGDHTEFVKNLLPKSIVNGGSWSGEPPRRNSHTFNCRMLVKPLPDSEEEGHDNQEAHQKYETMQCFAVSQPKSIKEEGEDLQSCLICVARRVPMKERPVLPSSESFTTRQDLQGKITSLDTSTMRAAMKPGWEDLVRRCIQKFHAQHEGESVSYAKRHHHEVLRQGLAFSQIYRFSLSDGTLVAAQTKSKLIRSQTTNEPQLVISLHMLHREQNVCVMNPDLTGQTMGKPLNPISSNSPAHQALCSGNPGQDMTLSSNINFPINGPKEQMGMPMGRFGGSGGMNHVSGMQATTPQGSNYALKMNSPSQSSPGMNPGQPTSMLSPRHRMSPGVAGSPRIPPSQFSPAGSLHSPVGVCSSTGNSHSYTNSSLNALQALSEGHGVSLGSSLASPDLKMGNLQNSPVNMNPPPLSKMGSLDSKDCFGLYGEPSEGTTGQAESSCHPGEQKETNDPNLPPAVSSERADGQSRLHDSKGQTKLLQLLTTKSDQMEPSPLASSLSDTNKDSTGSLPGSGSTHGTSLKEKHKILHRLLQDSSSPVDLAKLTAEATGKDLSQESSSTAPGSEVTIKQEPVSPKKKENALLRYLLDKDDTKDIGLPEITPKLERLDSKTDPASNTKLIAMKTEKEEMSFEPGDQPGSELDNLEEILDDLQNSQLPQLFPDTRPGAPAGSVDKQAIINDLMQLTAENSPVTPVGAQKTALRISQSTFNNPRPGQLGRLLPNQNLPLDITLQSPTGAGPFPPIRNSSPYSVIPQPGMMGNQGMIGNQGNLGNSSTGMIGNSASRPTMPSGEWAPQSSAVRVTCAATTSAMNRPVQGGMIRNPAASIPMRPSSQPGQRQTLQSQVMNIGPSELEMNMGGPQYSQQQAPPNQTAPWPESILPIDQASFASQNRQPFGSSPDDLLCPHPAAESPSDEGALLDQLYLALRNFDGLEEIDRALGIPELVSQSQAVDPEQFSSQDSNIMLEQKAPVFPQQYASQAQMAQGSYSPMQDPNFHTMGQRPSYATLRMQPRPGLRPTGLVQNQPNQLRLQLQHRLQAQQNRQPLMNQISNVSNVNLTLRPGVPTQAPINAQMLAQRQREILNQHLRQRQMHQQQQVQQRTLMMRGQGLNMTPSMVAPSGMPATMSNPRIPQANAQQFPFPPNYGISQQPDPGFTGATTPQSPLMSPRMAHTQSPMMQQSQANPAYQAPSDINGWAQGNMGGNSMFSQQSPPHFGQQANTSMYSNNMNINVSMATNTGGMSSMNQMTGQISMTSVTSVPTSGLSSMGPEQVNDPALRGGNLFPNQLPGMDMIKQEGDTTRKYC

inhibition, inactive:
COc1ccc(N2CCN(CCNS(=O)(=O)c3ccc([N+](=O)[O-])cc3)CC2)cc1 9.36%, COc1ccc(-c2cc(-c3nnc(SCc4ccc([N+](=O)[O-])cc4)n3N)[nH]n2)cc1 -26.2%, O=C(CSc1nc2ccccc2n1Cc1ccccc1)NNC(=S)Nc1ccccc1 4.68%, COc1ccc(S(=O)(=O)Nc2ccc(F)cc2)c(C)c1C -27.1%, Cc1ccccc1CN1CCCCC(NC(=O)c2cccc(C#N)c2)C1=O (stereo unspecified) -18.3%, Cc1cccc(C(=O)Nc2c(-c3ccc(F)cc3)nc3ncccn23)c1 16.3%, C=CCNC(=O)c1sc(SC)cc1-c1ccc(Cl)cc1 3.88%, O=C(CN1CCN(c2ccc(O)cc2)CC1)NC1CCCc2ccccc21 (stereo unspecified) 0.42%, CCCCn1c(N)c(N(Cc2ccccc2OC)C(=O)COc2cc(C)ccc2Cl)c(=O)[nH]c1=O -2.7%, COc1ccc(S(=O)(=O)NCC(=O)NCc2cc(=O)n(C)c(=O)n2C)cc1F -9.55%, O=C(COC(=O)c1cnccn1)Nc1ccc(Cl)cc1C(F)(F)F -47.6%, COc1cccc(CC(=O)N2CCN(C(=O)C(=O)c3cccc(C(F)(F)F)c3)CC2)c1 7.57%, Cc1nc(N)nc(SCc2ccc([N+](=O)[O-])cc2)c1N -3.96%, CC(C)N1CCCCC(NC(=O)C(C)(C)C)C1=O (stereo unspecified) 11.4%, COc1ccc2c(c1)CCC/C2=N\OC(=O)c1ccccc1F 4.64%, CC1CCC2(CC1)NC(=O)N(CC(=O)NCc1ccco1)C2=O (stereo unspecified) -29.4%, N#CCC[C@H]1CC[C@]2(CCCN(Cc3ccc(Cl)cc3)C2)O1 7.54%, CC1(C)Cc2c(sc3nc(SCC(=O)NCc4ccccc4)n(-c4ccccc4)c(=O)c23)CS1 -9.11%, Clc1ccc(C(Cn2ccnc2)OCc2ccsc2Cl)c(Cl)c1 (stereo unspecified) 7.22%, CC(C)CC(CCc1ccccc1)OS(N)(=O)=O (stereo unspecified) -15.3%, C/C=C/c1ccc(OCC(O)CN2CCCCCCC2)c(OC)c1 (stereo unspecified) 11.7%, CC(C)(C)C(c1nc2ccccc2[nH]1)n1c(Cc2csc3ccccc23)nc2ccccc21 (stereo unspecified) -15%, c1csc(-c2nnc(SCc3nc4ccccc4[nH]3)o2)c1 4.24%, CCOC(=O)[C@]12CCCCC/C=C\1N(Cc1ccc(OC)cc1)C(=O)[C@H]2CC(=O)NCc1ccc(C)o1 -22.3%, Cc1nnnn1/C(=C\c1ccccc1)C(=O)OCC(=O)N1CC2(C)CC1CC(C)(C)C2 (stereo unspecified) 32.3%, NS(=O)(=O)c1ccc(CCNC(=O)CN2C(=O)c3ccccc3S2(=O)=O)cc1 1.66%, O=C(COC(=O)CN1C(=O)C2CCCCC2C1=O)Nc1ccc(F)c(F)c1F (stereo unspecified) -13.3%, COc1ccc2cc(C(=O)O)n(CC(=O)c3ccccc3)c2c1 -12.1%, O=S1(=O)c2c(cccc2N2CC[C@H](O)C2)O[C@@H]2CCN1C2 -22.3%, CC(=O)NCc1ccc(S(=O)(=O)NC2CCN(Cc3ccccc3)CC2)cc1 6.61%, CCC(C)(C(=O)NC1CCCCC1)N(C)C(=O)c1ccc2c(c1)OCO2 (stereo unspecified) -11.6%, Cc1ccc(NC(=O)c2cc(C)nn2-c2ccccc2)c(C)c1 4.89%, Cn1c(Nc2ccccc2)cc(=O)n(C)c1=O -0.54%, O=C(Nc1ccc(N2CCCCC2)cc1)c1cc(S(=O)(=O)N2CCOCC2)ccc1F 10.1%, C=CCOc1ccc(C(=O)Nc2ccccc2C(=O)N2CCCC2)cc1 -24.2%, CCCC[C@H]1C2CC(OC(=O)NCc3ccccc3)C(C2)[C@H]2CCCCN21 (stereo partly specified) -8.24%, CC(C)CNc1cccc2c1S(=O)(=O)N(Cc1cn(Cc3ccc(Cl)cc3)nn1)Cc1ccccc1O2 26.6%, CC(=O)Nc1ccc(NC(=O)COC(=O)C2CCC(C(C)(C)C)CC2)cc1 (stereo unspecified) -24.4%, CCCCn1c(N)c(N(CC)C(=O)c2ccc(N(C)S(=O)(=O)c3ccc(C)cc3)cc2)c(=O)[nH]c1=O -16.6%, Cc1ccccc1NC(=O)COC(=O)c1ccc(Sc2ncn[nH]2)c([N+](=O)[O-])c1 -15.7%, CN(CCC(=O)Nc1cc(S(=O)(=O)N(C)C)ccc1Cl)CC(=O)Nc1ccc(F)cc1 -17.9%, Cc1ccc(NC(=O)CCOc2ccccc2)cc1S(=O)(=O)Nc1ccccc1Cl 9.26%, C=CCN1[C@@H](Cc2ccccc2)COc2cccc(N3CCSCC3)c2S1(=O)=O 10.1%, CN1CCCCC(NC(=O)C(C)(C)C)C1=O (stereo unspecified) -8.4%, O=C(NC(=S)N1CCN(Cc2ccccc2)CC1)c1ccccc1 -12.4%, CC(C)CNc1cccc2c1S(=O)(=O)N(Cc1cn(Cc3ccccc3C(F)(F)F)nn1)Cc1ccccc1O2 2.85%, C[C@@H]1ON(C)[C@H]2C[C@H]3c4[nH]c5cccc(-c6ccc7c(c6)OCO7)c5c4CCN3C[C@@H]12 -21%, CC(=O)c1cc(-c2ccc3ccccc3c2)c(=O)n2c1CCC2 -32.7%, O=C(c1ccco1)N(Cc1nc2ccccc2c(=O)[nH]1)C1CCCC1 2.27%

inhibition, active:
O=C(CN1C(=O)c2ccccc2S1(=O)=O)N1CCc2ccccc21 73.3%, O=C1NC(c2ccccc2)Cc2ccncc21 (stereo unspecified) 58.9%, Cc1cc(Nc2ccccc2)n(C(=O)c2ccc(N)cc2)n1 62%, CCC(C)(C)c1ccc(Oc2ccc(NC(=O)COC(=O)C3=COCCO3)cc2)cc1 56.6%, CN(c1ccc2nc3ccccc3c(=O)n2n1)C1CCCCC1 72.1%, O=c1oc2ccccc2cc1-c1cn(-c2ccccc2)c(=S)[nH]1 80.4%, COc1cc(SC)ccc1C(=O)Nc1nc(C)cs1 73.4%
